Experiment in all cases: PBM; 200 nM protein, PBS
What all share (settings): dsDNA, one strand shown

Assay [1] deals with T1, SIX6 (Homo sapiens, UniProt O95475 114-200, L167I).
T1 sequence: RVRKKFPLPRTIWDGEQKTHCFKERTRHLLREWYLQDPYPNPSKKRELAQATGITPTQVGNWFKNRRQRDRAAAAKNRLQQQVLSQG

For assay [2], the target named is T2, SIX6 (Homo sapiens, UniProt O95475 114-200, L143V).
T2 sequence: T1 sequence with L30V, I54L

For assay [3], the target named is T3, SIX6 (Homo sapiens, UniProt O95475 114-200, H141N).
T3 sequence: T1 sequence with H28N, I54L

Assay [4] deals with T4, SIX6 (Homo sapiens, UniProt O95475 114-200, T165P).
T4 sequence: T1 sequence with T52P, I54L

Assay [5] addresses T5, SIX6 (Homo sapiens, UniProt O95475 114-200, L167M).
T5 sequence: T1 sequence with I54M

For assay [6], the target named is T6, SIX6 (Homo sapiens, UniProt O95475 114-200, L143M).
T6 sequence: T1 sequence with L30M, I54L

Assay [7] deals with T7, SIX6 (Homo sapiens, UniProt O95475 114-200, L143I).
T7 sequence: T1 sequence with L30I, I54L

The target of assay [8] is T8, SIX6 (Homo sapiens, UniProt O95475 114-200, T165G).
T8 sequence: T1 sequence with T52G, I54L

In assay [9] the target is T9, SIX6 (Homo sapiens, UniProt O95475 114-200, T139Q).
T9 sequence: T1 sequence with T26Q, I54L

The target of assay [10] is T10, SIX6 (Homo sapiens, UniProt O95475 114-200, T165A).
T10 sequence: T1 sequence with T52A, I54L

Assay [11] has as its target T11, SIX6 (Homo sapiens, UniProt O95475 114-200, L167V).
T11 sequence: T1 sequence with I54V

Assay [12] concerns the target T12, SIX6 (Homo sapiens, UniProt O95475 114-200).
T12 sequence: T1 sequence with I54L

Assay [13] deals with T13, SIX6 (Homo sapiens, UniProt O95475 114-200, T165I).
T13 sequence: T1 sequence with T52I, I54L

Assay [14] concerns the target HOXA2 (Homo sapiens, UniProt O43364 129-215, R185T).
Assay [15] addresses HOXA2 (Homo sapiens, UniProt O43364 129-215, R185K).
Assay [16] has as its target HOXA2 (Homo sapiens, UniProt O43364 129-215, Y150S).
Assay [17] addresses HOXA2 (Homo sapiens, UniProt O43364 129-215).

Positions count from the first letter of the chain named.

Consider five sequences from article PMC11006913.

HOXA2 (Homo sapiens, UniProt O43364 129-215), sequence (O43364 129-215): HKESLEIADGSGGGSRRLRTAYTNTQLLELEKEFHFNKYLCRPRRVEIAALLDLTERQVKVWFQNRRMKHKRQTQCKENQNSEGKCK
HOXA2 (Homo sapiens, UniProt O43364 129-215, R185T), sequence (O43364 129-215 R185T): as the sequence (O43364 129-215) above, with R57T counted along it
HOXA2 (Homo sapiens, UniProt O43364 129-215, Y150S), sequence (O43364 129-215 Y150S): as the sequence (O43364 129-215) above, with Y22S counted along it
HOXA2 (Homo sapiens, UniProt O43364 129-215, R185K), sequence (O43364 129-215 R185K): as the sequence (O43364 129-215) above, with R57K counted along it

As for GTATCATA, the binding signal with SIX6 [1] was 11.5 upbm affinity estimate (log intensity, higher = more binding, comparable within an allelic series); with SIX6 [2] it was 10.5 upbm affinity estimate (log intensity, higher = more binding, comparable within an allelic series); with SIX6 [3] it was 11.5 upbm affinity estimate (log intensity, higher = more binding, comparable within an allelic series); with SIX6 [4] it was 9.93 upbm affinity estimate (log intensity, higher = more binding, comparable within an allelic series); with SIX6 [5], 10.8 upbm affinity estimate (log intensity, higher = more binding, comparable within an allelic series); with SIX6 [6] it was 11.2 upbm affinity estimate (log intensity, higher = more binding, comparable within an allelic series). In addition, the binding signal with SIX6 [7] was 10.6 upbm affinity estimate (log intensity, higher = more binding, comparable within an allelic series); with SIX6 [8] it was 11.5 upbm affinity estimate (log intensity, higher = more binding, comparable within an allelic series); in the assay with SIX6 [9], 11.3 upbm affinity estimate (log intensity, higher = more binding, comparable within an allelic series); in the assay with SIX6 [10], 11.4 upbm affinity estimate (log intensity, higher = more binding, comparable within an allelic series); with SIX6 [11] it was 11.3 upbm affinity estimate (log intensity, higher = more binding, comparable within an allelic series); with SIX6 [12], 11.2 upbm affinity estimate (log intensity, higher = more binding, comparable within an allelic series). Further, the binding signal in the assay with SIX6 [13] is 11.3 upbm affinity estimate (log intensity, higher = more binding, comparable within an allelic series).
CCCTAGGG: the binding signal with SIX6 [1] is 8.88 upbm affinity estimate (log intensity, higher = more binding, comparable within an allelic series); with SIX6 [2], 8.72 upbm affinity estimate (log intensity, higher = more binding, comparable within an allelic series); with SIX6 [3], 8.93 upbm affinity estimate (log intensity, higher = more binding, comparable within an allelic series); in the assay with SIX6 [4], 8.83 upbm affinity estimate (log intensity, higher = more binding, comparable within an allelic series); in the assay with SIX6 [5] it was 8.9 upbm affinity estimate (log intensity, higher = more binding, comparable within an allelic series); with SIX6 [6] it was 8.91 upbm affinity estimate (log intensity, higher = more binding, comparable within an allelic series). Besides, the binding signal is 8.92 upbm affinity estimate (log intensity, higher = more binding, comparable within an allelic series) with SIX6 [7]; 8.95 upbm affinity estimate (log intensity, higher = more binding, comparable within an allelic series) with SIX6 [8]; 7.32 upbm affinity estimate (log intensity, higher = more binding, comparable within an allelic series) in the assay with HOXA2 [14]; 9.15 upbm affinity estimate (log intensity, higher = more binding, comparable within an allelic series) with SIX6 [9]; 8.86 upbm affinity estimate (log intensity, higher = more binding, comparable within an allelic series) in the assay with SIX6 [10]; 10.4 upbm affinity estimate (log intensity, higher = more binding, comparable within an allelic series) with HOXA2 [15]. Besides, the binding signal was 9.08 upbm affinity estimate (log intensity, higher = more binding, comparable within an allelic series) with SIX6 [11]; 8.85 upbm affinity estimate (log intensity, higher = more binding, comparable within an allelic series) with SIX6 [12]; 8.92 upbm affinity estimate (log intensity, higher = more binding, comparable within an allelic series) with SIX6 [13]; 10.3 upbm affinity estimate (log intensity, higher = more binding, comparable within an allelic series) with HOXA2 [16]; 7.33 upbm affinity estimate (log intensity, higher = more binding, comparable within an allelic series) with HOXA2 [17].
For the sequence CGCTCCGC, the binding signal is 8.79 upbm affinity estimate (log intensity, higher = more binding, comparable within an allelic series) in the assay with SIX6 [1]; 8.89 upbm affinity estimate (log intensity, higher = more binding, comparable within an allelic series) in the assay with SIX6 [2]; 8.83 upbm affinity estimate (log intensity, higher = more binding, comparable within an allelic series) in the assay with SIX6 [3]; 8.94 upbm affinity estimate (log intensity, higher = more binding, comparable within an allelic series) in the assay with SIX6 [4]; 8.9 upbm affinity estimate (log intensity, higher = more binding, comparable within an allelic series) with SIX6 [5]; 8.87 upbm affinity estimate (log intensity, higher = more binding, comparable within an allelic series) with SIX6 [6]. Also, the binding signal is 8.84 upbm affinity estimate (log intensity, higher = more binding, comparable within an allelic series) with SIX6 [7]; 8.81 upbm affinity estimate (log intensity, higher = more binding, comparable within an allelic series) with SIX6 [8]; 8.84 upbm affinity estimate (log intensity, higher = more binding, comparable within an allelic series) with SIX6 [9]; 8.85 upbm affinity estimate (log intensity, higher = more binding, comparable within an allelic series) in the assay with SIX6 [10]; 8.79 upbm affinity estimate (log intensity, higher = more binding, comparable within an allelic series) with SIX6 [11]; 8.81 upbm affinity estimate (log intensity, higher = more binding, comparable within an allelic series) in the assay with SIX6 [12]. Moreover, in the assay with SIX6 [13], the binding signal is 8.82 upbm affinity estimate (log intensity, higher = more binding, comparable within an allelic series).
In the case of AGATATAC, the binding signal with SIX6 [1] was 11 upbm affinity estimate (log intensity, higher = more binding, comparable within an allelic series); with SIX6 [2] it was 10.4 upbm affinity estimate (log intensity, higher = more binding, comparable within an allelic series); in the assay with SIX6 [3], 10.8 upbm affinity estimate (log intensity, higher = more binding, comparable within an allelic series); in the assay with SIX6 [4] it was 9.92 upbm affinity estimate (log intensity, higher = more binding, comparable within an allelic series); with SIX6 [5], 10.9 upbm affinity estimate (log intensity, higher = more binding, comparable within an allelic series); in the assay with SIX6 [6], 10.9 upbm affinity estimate (log intensity, higher = more binding, comparable within an allelic series). Moreover, the binding signal with SIX6 [7] is 10.4 upbm affinity estimate (log intensity, higher = more binding, comparable within an allelic series); in the assay with SIX6 [8], 11 upbm affinity estimate (log intensity, higher = more binding, comparable within an allelic series); in the assay with HOXA2 [14] it was 8.17 upbm affinity estimate (log intensity, higher = more binding, comparable within an allelic series); in the assay with SIX6 [9] it was 10.9 upbm affinity estimate (log intensity, higher = more binding, comparable within an allelic series); in the assay with SIX6 [10], 10.8 upbm affinity estimate (log intensity, higher = more binding, comparable within an allelic series); with SIX6 [11], 10.7 upbm affinity estimate (log intensity, higher = more binding, comparable within an allelic series). Moreover, the binding signal in the assay with SIX6 [12] was 10.9 upbm affinity estimate (log intensity, higher = more binding, comparable within an allelic series); in the assay with SIX6 [13], 10.8 upbm affinity estimate (log intensity, higher = more binding, comparable within an allelic series); with HOXA2 [17], 8.19 upbm affinity estimate (log intensity, higher = more binding, comparable within an allelic series).
CGGCCTGC: the binding signal is 8.86 upbm affinity estimate (log intensity, higher = more binding, comparable within an allelic series) in the assay with SIX6 [1]; 8.66 upbm affinity estimate (log intensity, higher = more binding, comparable within an allelic series) with SIX6 [2]; 8.83 upbm affinity estimate (log intensity, higher = more binding, comparable within an allelic series) with SIX6 [3]; 8.82 upbm affinity estimate (log intensity, higher = more binding, comparable within an allelic series) with SIX6 [4]; 8.8 upbm affinity estimate (log intensity, higher = more binding, comparable within an allelic series) in the assay with SIX6 [5]; 8.73 upbm affinity estimate (log intensity, higher = more binding, comparable within an allelic series) with SIX6 [6]. The binding signal with SIX6 [7] was 8.72 upbm affinity estimate (log intensity, higher = more binding, comparable within an allelic series); in the assay with SIX6 [8], 8.88 upbm affinity estimate (log intensity, higher = more binding, comparable within an allelic series); with SIX6 [9], 8.8 upbm affinity estimate (log intensity, higher = more binding, comparable within an allelic series); with SIX6 [10], 8.82 upbm affinity estimate (log intensity, higher = more binding, comparable within an allelic series); with SIX6 [11], 8.8 upbm affinity estimate (log intensity, higher = more binding, comparable within an allelic series); with SIX6 [12], 8.79 upbm affinity estimate (log intensity, higher = more binding, comparable within an allelic series). For the same sequence, the binding signal in the assay with SIX6 [13] is 8.82 upbm affinity estimate (log intensity, higher = more binding, comparable within an allelic series).
